In PubChem BioAssay AID651597 (National Center for Advancing Translational Sciences (NCATS), 2012):
Several values for one entry are separate records, joined by “and”; a condition that tells them apart may be missing. Identical values can stand only once. Hit rate of the full screen: of about 1,100 compounds, about 390 (35%) were called active. Another 30% or so got no clear call; they are omitted. Calls come from the whole dose curve; as a rule, active = well fitted inhibition curve with a large enough effect; inconclusive = small, poorly fitted or top-dose-only effect; inactive = flat fitted curve, though single readings scatter. The list shows a part of the results. Entries that show only a call come without a potency.

Biological target: Luciferin 4-monooxygenase (Photinus pyralis) (UniProt P08659)
Experiment: qHTS of Nrf2 Activators: Hit Validation in Secondary FLuc Assay; note: nearly all actives have a fitted effect of over 65% in size
Details: firefly luciferase inhibition counter-screen, luminescence; series mostly up to 57.5 µM
From the text: Many diseases have some form of oxidative stress injury and ties to inflammation, causing a host of problems for the patient. The antioxidant response element (ARE) plays an important role in alleviating the harmful effects of oxidative stress. The antioxidant response element (ARE) is a transcriptional regulatory element involved in the activation of genes coding for a number of antioxidant proteins and detoxifying enzymes. These enzymes work in concert to protect tissues from oxidative insults and chemical toxicities in human hepatocytes and immune cells. The protective effects of ARE activation are primarily triggered through Nrf2 (NF-E2-related factor) binding to and activating AREs. It is known that Nrf2 controls the production of over 250 antioxidant and detoxification proteins (Hu et al., 2006), thereby protecting tissues by increasing cellular antioxidant content and suppressing inflammatory signaling pathways. The transcription factor Nrf2 is a central link between oxidative chemicals, such as phenolic antioxidants and electrophilic compounds, and the activation of ARE. Nrf2 levels are constitutively low as a consequence of its interaction with Keap1, which targets its degradation (Zipper and Mulcahy, 2002). Electrophiles react with key cysteine residues in Keap1, releasing Nrf2 and allowing its translocation to the nucleus. Once within the nucleus, Nrf2 complexes with coactivators such as p300, and binds to the AREs to induce gene transcription of cytoprotective enzymes, resulting in the prevention of toxicity. Activation of Nrf2 protects tissues by increasing cellular antioxidant content and suppressing inflammatory signaling pathways. Identifying novel and potent Nrf2 activators by using the AREc32 cell line to detect ARE activation by small molecules will lead to the identification and development of probes to study protective pathways in multiple tissues. These specific probes are essential to study the ARE pathway, and eventually to determine whether this pathway does activate genes that could protect against a host of diseases, including cardiovascular diseases, obesity, diabetes, Alzheimer's, and Parkinson's disease.
This project's aim is to identify novel and potent Nrf2 activators by using the AREc32 cell line to detect ARE activation by small molecules, which will lead to the identification and development of probes to study the ARE pathway. In this counter assay, we aim to identify false positive as identified from this primary assay using an FLuc assay with an inhibiting read-out.
NIH Chemical Genomics Center [NCGC]
NIH Molecular Libraries Probe Centers Network [MLPCN]
Assay Submitter (PI): Curtis Klaassen, University of Kansas Medical Center
Assess whether an activator in the primary assay potentially causes such activation by inhibitor-induced stabilization of the firefly luciferase reporter enzyme by determining whether it inhibits firefly luciferase in the presence of Km concentrations of its substrates (ATP and D-luciferin).
Potency is the fitted concentration of half-maximal effect.

Compound | Potency
CC(C)N1C/C(=C/c2cccnc2)C(=O)/C(=C/c2cccnc2)C1 | inactive
COc1ccc(N(CCCN2C(=O)c3cccc4cccc(c34)C2=O)C(=O)c2ccncc2)cc1 | inactive
O=C(CSc1nccc(-c2cccs2)n1)Nc1cccc(Cl)c1Cl | inactive
O=C1c2cccc3cccc(c23)C(=O)N1CCCN(C(=O)c1cccs1)c1cccc(F)c1 | inactive
O=C(Nc1ccc(F)cc1)c1nsc(Cl)c1Cl | 1.69 µM (active)
Cc1ccc(S(=O)(=O)c2nc(S(C)(=O)=O)sc2N2CC(C)OC(C)C2)cc1 (centres undefined) | inactive
Cc1ccccc1/C=C1\C(=O)Nc2ccc(F)cc21 | inactive
CCOc1ccccc1NS(=O)(=O)c1c(C(=O)OC)sc2cccc(F)c12 | inactive
COC(=O)c1sccc1NC(=O)c1cc(C)on1 | inactive
Cc1ccc([N+](=O)[O-])cc1NC(=O)c1ccccc1 | inactive
Cc1ccc(N=C/C(C(=O)C(F)(F)F)=C(\O)c2ccco2)cc1Cl | 3.01 µM (active)
COc1cc(OC)c(NC(=O)c2ccco2)cc1Cl | inactive
Fc1ccc(Nc2nc3ccccc3n3cnnc23)c(F)c1 | inactive
O=C(NC(=S)Nc1ccc(Br)cn1)c1cccs1 | 0.19 µM (active)
CC(=O)Cn1nnc2sc(-c3ccccc3)cc2c1=O | 6.01 µM (active) and 5.36 µM (active)
COc1ccc(NC(=O)c2cc(-c3ccco3)on2)c(OC)c1 | inactive
O=c1c(Cl)c(N/N=C/c2ccc(Cl)cc2)cnn1-c1ccccc1 | 19 µM (active)
COc1cc(C=C(c2nc3ccccc3s2)c2nc3ccccc3s2)ccc1O | 12 µM (active)
CSc1nsc(SC)c1C(=O)Nc1ccc(Cl)cc1 | inactive
c1ccc(-c2nnc(-c3ccccc3)o2)cc1 | 1.9 µM (active)
Cc1ccc2ccc(C3C(=O)c4ccccc4C3=O)nc2c1 | 0.269 µM (active)
Oc1ccc(Cl)cc1/C=C/c1ccc2cccc(O)c2n1 | 9.53 µM (active)

Compound | Potency
O=C1C=C(C#Cc2ccccc2)C[C@@H](c2ccc(F)cc2)C1 | inactive
Cc1ccc(NC(=O)c2ccc([N+](=O)[O-])s2)cc1S(=O)(=O)N1CCOCC1 | inactive
S=c1[nH]nc(-c2ccco2)n1/N=C/C(Cl)=C/c1ccccc1 | 13.5 µM (active)
Fc1cccc(Cc2c(-c3ccco3)nc3ccc(Br)cn23)c1 | 5.36 µM (active)
O=[N+]([O-])c1ccc(Cl)cc1C=NNc1ccccn1 | inactive
O=C(/C=C/c1ccco1)NC(=S)Nc1ccccc1N1CCCC1 | inactive
CCC/C(=N\NC(=O)c1ccco1)c1ccc(Cl)s1 | inactive
CC(=O)Oc1ccc(-c2nc3c(C)cccc3c(=O)o2)cc1 | inactive
[O-][n+]1onc2c1CCc1c-2nn(-c2ccccc2Cl)[n+]1[O-] | inactive
CC1CN(C(=O)/C=C/c2ccc([N+](=O)[O-])s2)CC(C)O1 (centres undefined) | inactive
Cc1sc(NC(=S)NC(=O)c2ccccc2)c(C#N)c1C | 12 µM (active)
Cc1sc(NC(=S)NC(=O)c2ccco2)c(C(N)=O)c1C | 1.2 µM (active)
O=C(Nc1nc2c(ccc3ccccc32)s1)c1ccco1 | 4.78 µM (active)
O=C1C2C(C(=O)N1/N=C/c1ccc([N+](=O)[O-])o1)C1C=CC2C12CC2 (centres undefined) | inactive
N#C/C(=C(/O)c1ccco1)c1nc2ccccc2s1 | 2.39 µM (active) and 2.69 µM (active)
O=C(O)c1ccc(-n2ncc(Cl)c(Cl)c2=O)cc1 | inactive
CC1CCCCC1NC(=O)COC(=O)c1c2c(nc3ccccc13)/C(=C/c1ccco1)CC2 (centres undefined) | 4.78 µM (active)
O=C(/C=C/Nc1ccc(F)c(Cl)c1)c1ccco1 | 1.69 µM (active)
COc1nc(-c2ccccc2)cc(-c2ccccc2)n1 | inactive
O=C1N/C(=N\N=C\c2ccco2)SC1Cc1ccc(F)cc1 (centres undefined) | inactive
Cc1cc(C)n(S(=O)(=O)/C=C/c2ccccc2)n1 | inactive
c1ccc(N=NC2=NN(c3ccccc3)CS2)cc1 | 2.13 µM (active)

Compound | Potency
O=C(Nc1cccc([N+](=O)[O-])c1)c1[nH]ncc1Cl | 9.53 µM (active)
O=C(/C=C/c1ccc(-c2ccccc2[N+](=O)[O-])o1)c1ccc(Br)cc1 | 6.01 µM (active)
CN1CCCC1CCNc1ccc2c(=O)c3ccccc3oc2c1 (centres undefined) | 6.75 µM (active)
Cc1cccc(-c2n[nH]c(=S)n2/N=C/C=C/c2ccco2)c1 | 10.7 µM (active)
CN1CCN(S(=O)(=O)c2ccc(Sc3nnnn3-c3ccccc3)c([N+](=O)[O-])c2)CC1 | inactive
O=C(Nc1nnc(-c2ccccc2F)s1)Nc1ccccc1F | inactive
Cc1cc(NC(=S)NC(=O)c2ccco2)c2ccccc2n1 | inactive
CCC1C/C(=C/c2cccs2)C(=O)/C(=C/c2cccs2)C1 (centres undefined) | inactive
c1ccc(-c2nc3c4ccccc4ccn3c2Cc2ccsc2)cc1 | 1.51 µM (active)
COc1ccc(Cl)cc1NC(=O)CCS(=O)(=O)c1cccc2nonc12 | inactive
CNc1ccc(Br)cc(C(=O)/C=C/c2cccc(OC)c2)c1=O | 8.49 µM (active)
COc1ccc(OC)c(/C=C(\C#N)c2nc(-c3ccc(F)cc3)cs2)c1 | inactive
COc1ccc(-c2nnc3c4ccccc4c(C)nn23)cc1 | 7.57 µM (active)
c1cncc(-c2noc(-c3cccc4ccccc34)n2)c1 | 2.39 µM (active)
COC(=O)c1ccc2nc(-c3cccc(Cl)c3)c(Cc3ccccc3OC)n2c1 | 15.1 µM (active)
Cn1c(=O)n(C)c2cc(NC(=O)c3cccc([N+](=O)[O-])c3)c(Br)cc21 | inactive
Cc1cc(Br)cn2c(Cc3ccccc3)c(-c3ccco3)nc12 | 9.53 µM (active)
O=C(COCc1cc(-c2cccs2)on1)Nc1cc(Cl)ccc1O | inactive
COc1ccc(C(C#N)=C2C=CC(=NO)C=C2)cc1 | 8.49 µM (active)
Cc1cc(C)cc(NC(=O)Nc2cccs2)c1 | 2.39 µM (active)
COc1ccc(N2CCCC2)c(NC(=O)c2ccc([N+](=O)[O-])o2)c1 | inactive
Cc1ccc2cccc(NC(=S)NC(=O)c3ccccc3)c2n1 | 6.01 µM (active)

Compound | Potency
COc1cccc(C2=CC(c3cccs3)n3nnnc3N2)c1 (centres undefined) | inactive
Cn1c(=O)c2nc(NCc3ccccc3)sc2n(C)c1=O | inactive
COc1ccc(Cl)cc1NC(=O)CSc1c2c(nc3ccccc13)CCC2 | inactive
O=C(Nc1ccc(F)cc1F)c1cc(-c2ccco2)nc2ccccc12 | 6.75 µM (active)
Cc1ccc(Cc2c(-c3ccco3)nc3c4ccccc4ccn23)cc1 | 0.239 µM (active)
Cc1ccc2oc(-c3cccc(NC(=O)c4ccc(Br)o4)c3)nc2c1 | 8.49 µM (active)
Cc1cc(C)n2nc(-c3ccc(F)cc3)cc2n1 | 1.51 µM (active)
O=C(COC(=O)/C=C/c1ccco1)Nc1ccc(F)cc1Cl | inactive
Cc1ccsc1/C=N/N=C1\C(=O)Nc2ccccc21 | 3.38 µM (active)
CN(Cc1ccccc1)C(=O)c1ccc([N+](=O)[O-])o1 | inactive
Fc1cccc(Nc2nc3ccccc3n3cnnc23)c1 | inactive
[O-][n+]1onc2c3ccnnc3ccc21 | inactive
CCN(CC)c1ccc2c(c1)oc(=O)c1c(Cl)cc(=O)oc12 | 6.01 µM (active)
Nc1nccc(/C=C/c2c(F)cccc2Cl)n1 | 9.53 µM (active)
CCOCCCNC(=O)c1ccc(-n2c(-c3ccccc3)cc3c2CCC(C)C3)cc1 (centres undefined) | inactive
COc1ccc(NC(=O)CSc2ccc(-c3ccco3)nn2)c(OC)c1 | 3.38 µM (active)
O=C(Nc1ccc(Cl)cn1)c1cnn2cccnc12 | 2.39 µM (active)
N#Cc1sc2nc(-c3ccccc3)cc(C(F)(F)F)c2c1N | inactive
O=c1cc(-c2cccc(Br)c2)oc2cccc(O)c12 | inactive
O=C(/C=C/c1cccs1)c1ccco1 | 9.53 µM (active)
CSc1nsc(SC)c1NC(=O)Nc1ccccn1 | inactive
C/C(=N\NC(=O)COc1ccccc1[N+](=O)[O-])c1cccs1 | 9.53 µM (active)

Compound | Potency
Fc1ccc2cc(-c3ccsc3)ncc2c1 | 1.69 µM (active)
O=C(NNC(=O)c1sccc1-n1cccc1)c1cccc(Cl)c1 | inactive
COc1c(Cl)cc(C(=O)NCc2ccco2)cc1Cl | inactive
O=C(Nc1ncnc2sc3c(c12)CCC3)c1ccco1 | inactive
Fc1ccccc1-c1nc(-c2ccc(Cl)cc2)no1 | 0.478 µM (active)
O=C(N=Nc1c(O)[nH]c2ccc(Br)cc12)c1ccco1 | 10.7 µM (active)
Cc1nn2c(-c3ccco3)nnc2c2ccccc12 | 16.9 µM (active)
Cc1cc(C)c(C#N)c(SCC(=O)c2cccs2)n1 | 12 µM (active)
O=C(CSc1nnc(-c2cccnc2)o1)c1cc2ccccc2oc1=O | inactive
O=[N+]([O-])c1ccc(/C=[N+](\[O-])[C@@H]2CCCC[C@@H]2/[N+]([O-])=C/c2ccc([N+](=O)[O-])o2)o1 | inactive
Clc1ccc2c(NCc3ccccn3)ncnc2c1 | inactive
Cc1nn(-c2ccc3ccccc3c2)c(=O)c2ccccc12 | 3.38 µM (active)
O=C(N/N=C\C=C\c1ccco1)c1cc(-c2ccc3ccccc3c2)n[nH]1 | 5.36 µM (active)
O=c1oc(CCO)cc2ccc(C#Cc3ccsc3)cc12 | 2.69 µM (active)
O=C(CCS(=O)(=O)c1ccccc1)Nc1nc2ccc(F)cc2s1 | inactive
COc1ccc2oc3ccccc3c(=O)c2c1 | 8.49 µM (active)
COc1cc(NC(=S)Nc2ccccn2)c(OC)cc1Cl | inactive
O=Cc1c(Sc2ccccn2)nc2ccccn2c1=O | inactive
CC1Sc2n(c3ccccc3[n+]2C)N=C1c1ccccc1 (centres undefined) | inactive
COC(=O)c1sccc1NC(=O)c1cccc(Cl)c1 | inactive
Cn1c(NC(=O)/C=C/c2ccccc2)cc(=O)n(C)c1=O | 8.49 µM (active)
